Compound activity: PubChem, National Center for Advancing Translational Sciences (NCATS)
CHX counter: counter-screen hit for Shiga toxin inhibitors, cycloheximide; cell reporter, cycloheximide protein synthesis inhibition counterscreen; max response, %; hit rate 12% among 300,000; in the data active means max response mostly above about 13%, no sharp cut-off; inactive means mostly below about 14%; further: read at 38.3 µM for the half of the compounds with a filed dose; 0% is about no effect
Shiga toxin inh: Shiga toxin inhibition; hit rate 9.2% among 290,000; inhibition, % at 38.7 µM; Vero cells, Shiga toxin protein synthesis inhibition reporter; in the data active means inhibition mostly above about 28%, no sharp cut-off; inactive means mostly below about 43%; further: 0% is about no effect
Vaccinia mCherry: vaccinia inhibition (mCherry reporter); Vaccinia virus mCherry reporter infection, fluorescence; Potency, µM (top dose mostly 36.5 µM), without a hit: top-dose activity change, negative = inhibition, most hits filed as inhibitors; hit rate 0.63% among 310,000; AID 720579; calls by dose curve; tested in A549 cells; further: potency means the concentration at half of the fitted maximal effect; on the % scale 0 is the no-effect control and ±100 the full control effect; nearly all actives have a fitted effect of over 35% in size
MARV entry inh: Marburg virus entry inhibition. Marburg virus pseudotyped entry inhibition, cell reporter. Potency, µM (highest dose often 37.8 µM), for inactives: top-dose activity change, negative = inhibition, actives largely listed as inhibitors. hit rate 1.8% among 300,000; calls by dose curve; tested in HEK293 cells; further: potency means the concentration at half of the fitted maximal effect; on the % scale 0 is the no-effect control and ±100 the full control effect
VACV Venus inh: inhibitors of vaccinia virus (Venus reporter). Vaccinia virus Venus reporter expression, fluorescence. Potency, µM (top dose mostly 36.5 µM), for inactives: at the highest dose activity change, negative = inhibition, most hits filed as inhibitors. hit rate 0.46% among 330,000; calls by dose curve; tested in A549 cells; further: potency means the concentration at half of the fitted maximal effect; on the % scale 0 is the no-effect control and ±100 the full control effect; nearly all actives have a fitted effect of over 30% in size
LASV entry inh: Lassa virus entry inhibition; Lassa virus pseudotype entry inhibition, cell reporter; Potency, µM (top dose mostly 37.9 µM), without a hit: top-dose activity change, negative = inhibition, hits mostly inhibitors; hit rate 1.2% among 300,000; calls by dose curve; tested in HEK293 cells; further: potency means the concentration at half of the fitted maximal effect; on the % scale 0 is the no-effect control and ±100 the full control effect; nearly all actives have a fitted effect of over 50% in size
Numbers without * were called inactive; [ ] = remark or other dose. Only a selection was taken, and hits are over-represented in it overall.

`CCOc1c(Cl)cc(CNCCc2c[nH]c3ccccc23)cc1OC` gave CHX counter -1 and Shiga toxin inh -11.
For COc1ccc(C)cc1NC(=O)C1CCCN(c2ncnc3onc(C)c23)C1 (stereo not given) the results were Vaccinia mCherry inactive, VACV Venus inh -18% and LASV entry inh 29%[46.1 µM].
`COc1ccc2nc(NC(=O)c3ccco3)sc2c1` gave CHX counter 20* and Shiga toxin inh 60*.
Screening Cc1[nH]c2c(C)cccc2c1CCNC(=O)c1cc2ccccc2oc1=O returned Vaccinia mCherry -7%, MARV entry inh -3%[46.1 µM], VACV Venus inh -7% and LASV entry inh 19%[46.1 µM].
Screening CCc1cccc(NC(=O)c2ccc3c(=O)n4c(nc3c2)CCCCC4)c1 returned CHX counter 38*, Shiga toxin inh 76*, Vaccinia mCherry -24% and VACV Venus inh -16%.
COc1cccc(C(N)=O)c1 was read as Vaccinia mCherry 1% and VACV Venus inh -3%.
For COc1cccc(NC(=O)C2C3CCC4C(CCC32)C4(Cl)Cl)c1 (stereo not given) the results were CHX counter 15*, Shiga toxin inh 40, Vaccinia mCherry -4%, MARV entry inh -2%, VACV Venus inh -23% and LASV entry inh 1%.
`Cc1cc(C(=O)NCc2ccccc2Br)no1` gave CHX counter 16*, Shiga toxin inh 36, MARV entry inh 13% and LASV entry inh 6%.
Screening O=C(O)c1ccc(NC(=O)c2ccc(COc3ccccc3)o2)cc1 returned CHX counter 17 and Shiga toxin inh 55.
`O=C(NCCC1=CCCCC1)c1ccc(CN2CCOCC2)cc1` gave CHX counter 40*, Shiga toxin inh 45*, Vaccinia mCherry -13%, MARV entry inh -11%, VACV Venus inh -10% and LASV entry inh inconclusive.
`CCOc1ccc(NC(=S)N(CCc2c(C)[nH]c3ccccc23)Cc2ccco2)cc1` gave CHX counter -2, Shiga toxin inh -15, Vaccinia mCherry inconclusive, MARV entry inh 0%, VACV Venus inh -24% and LASV entry inh 2%.
`Cc1c(C(=O)Nc2nc3ccccc3[nH]2)oc2ccccc12` gave CHX counter 47*, Shiga toxin inh 100*, Vaccinia mCherry inconclusive, MARV entry inh inconclusive, VACV Venus inh -29% and LASV entry inh inconclusive.
`Cc1ccc(NC(=O)Nc2nc3ccc(S(C)(=O)=O)cc3s2)cc1` gave Vaccinia mCherry -15%, MARV entry inh 3%, VACV Venus inh 1% and LASV entry inh -1%.
CCOc1ccccc1CNC(=O)Cc1ccc(NC(=O)N2CCCCc3ccccc32)cc1 was read as Vaccinia mCherry inactive, VACV Venus inh -12% and LASV entry inh 4.5µM*.
For Cc1ccc(NC(=O)Nc2cccs2)nc1 the results were CHX counter 38*, Shiga toxin inh 94*, MARV entry inh inconclusive and LASV entry inh 29%.
`Cc1ccc(S(=O)(=O)N(CC(=O)N/N=C/c2ccco2)c2cc(Cl)cc(Cl)c2)cc1` gave CHX counter -1, Shiga toxin inh -6, Vaccinia mCherry inconclusive, MARV entry inh 16µM*, VACV Venus inh -26% and LASV entry inh inconclusive.
`CCCCOc1ncnc2c1[nH]c1ccc(OCC)cc12` gave CHX counter 12, Shiga toxin inh 9, MARV entry inh 13% and LASV entry inh -9%.
For CC(=O)Oc1ccc(-c2csc(Nc3ccc(Cl)cn3)n2)cc1 the results were CHX counter 42* and Shiga toxin inh 39*.
For CC(=O)c1c(C)[nH]c(C(=O)Nc2ccc(Cl)c(S(=O)(=O)N(C)C)c2)c1C the results were CHX counter 24*, Shiga toxin inh 109*, Vaccinia mCherry -7% and VACV Venus inh -13%.
For CCOC(=O)CNC(=O)Cc1ccc(OC)cc1 the results were CHX counter 13*, Shiga toxin inh 20, Vaccinia mCherry inactive, MARV entry inh 3%[14.2 µM], VACV Venus inh -9% and LASV entry inh -9%.
Screening O=C(N/C(=C/c1cccc(Br)c1)C(=O)N1CCCCC1)c1ccco1 returned Vaccinia mCherry inactive and VACV Venus inh -15%.
